In one assay the target is RIT1. Briefly: pooled miR-30 sensor sort-seq; sequence = guide strand. As to conditions: shRNA.
In turn, TTAGCCTCTTCCATACACTGTT returned a sensor-assay potency score (higher = more potent) of -0.476.
On the same count and under the same terms, as for TAAACTCTGCCTGTCCAGCTGT, the figure is 0.108.
TAGCTGTTTGAGGTCTGACTTG: the sensor-assay potency score (higher = more potent) was -0.94.
As to TTCTTTCCTACGTATCTCCCGT, the sensor-assay potency score (higher = more potent) is -0.212.
On to TAAGCTGTTTAAACTCACGAAC, for which the sensor-assay potency score (higher = more potent) was -0.618.
As for TATAGTAGCGGTATGCAGCAGA, the sensor-assay potency score (higher = more potent) is 0.384.
On the same count and under the same terms, as for TCGGACTCGATAAATAAGCTGT, the figure is -0.314; as for TAGCCTCTTCCATACACTGTTT, -0.898.

A further assay addresses RNASE11. The description is as above. As to conditions: shRNA.
As for TTGTGCTTTCTGATGCTTCTGC, the sensor-assay potency score (higher = more potent) was 0.534.
On to TTTAACTAACAGGATCGGGTTC, for which the sensor-assay potency score (higher = more potent) is -0.116.
As for TTGGATTTTTCACTCCTCCAGT, the sensor-assay potency score (higher = more potent) was -0.449.
Regarding TTCTGTACAAACTTGCAGCTGG, the sensor-assay potency score (higher = more potent) came out at 0.788.
With TAATGAGGTAACACTATGGTAT, the sensor-assay potency score (higher = more potent) was -0.534.
The same measure, in the same setting: as for TTCTCTAATGAGGTAACACTAT, the figure is -1.05; as for TGATGCTTCTGCAAGAACCAGG, -0.377; as for TATTGCATCTCTTCGTCTGTAA, 0.018.
TTCGTCTGTAAATTCTTCTTTA came in with a sensor-assay potency score (higher = more potent) of -0.406.
TTATCTTCATTGTGCTTTCTGA returned a sensor-assay potency score (higher = more potent) of -0.608.
TTTAGTAAGACCCTAGTCCTAA had a sensor-assay potency score (higher = more potent) of -0.427.
TCTTTAATTATCTTCATTGTGC yielded a sensor-assay potency score (higher = more potent) of -0.382.

The values above are taken from the OligoGym collection.
Also: reference of the scale not given here.
